Results: PubChem BioAssay AID624352 (Sanford-Burnham Center for Chemical Genomics, 2012)
The campaign covered roughly 360,000 compounds. About 2,600 (0.72%) were called active. Only a selection was taken, and actives are over-represented in it overall. A number with no mark means an inactive call.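 The calls were made as follows: active = inhibition of the luminescence signal of 40% or more relative to plate controls, in a single-dose primary screen at 18.75 µM; inactive = the rest.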

Experiment: HIF-2a reporter inhibitors, primary screen, luminescence, 786-0 RCC cells (AID 624352)
Conditions: 786-0 RCC cells HIF-2a reporter, luciferase luminescence, overnight; at 18.8 µM; stronger effect = higher value

| SMILES | inhibition |
| --- | --- |
| CC(=O)Nc1ccc(NC(=O)CC2CCCC2)cc1 | -38.5% |
| CCN(CC)c1ccc(NC(=O)CCc2nnc3ccc(N4CCCCC4)nn23)c(C)c1 | -2.16% |
| O=c1c(-c2ccccc2Cl)c[nH]n1-c1ccccc1 | -21.8% |
| CC(C)n1cnc2c(Nc3cccc(Cl)c3)nc(N(CCO)CCCO)nc21 | 51.3% (active) |
| Cc1c(CCC(=O)O)c(=O)oc2cc3occ(-c4ccccc4)c3cc12 | 63.2% (active) |
| CC1CCc2c(c3ccccc3[nH]c2=O)O1 (centres undefined) | 6.77% |
| Cc1cccc(N2Cc3ccccc3C2=NC(=O)c2ccc(Cl)nc2)c1 | -92.3% |
| C/C(N)=C(/C#N)C(=O)COC(=O)C1CCN(C(=O)c2ccc(Cl)cc2)CC1 | 8.64% |
| COc1ccc(-c2onc3ccc(C(C)=O)cc23)cc1 | -105% |
| S=C(NC1CCCCC1)NN1CCOCC1 | 12.3% |
| CC(NC(=O)CC1SC(N)=NC1=O)c1ccccc1 (centres undefined) | 6.27% |
| O=C(CCS(=O)(=O)c1ccccc1)NC1CCCC1 | -146% |
| O=C(/C=C/c1ccc(Cl)c([N+](=O)[O-])c1)c1ccc(O)cc1 | 79% (active) |
| CCCCSc1[nH]c(=O)c(C(=O)OCC)cc1C#N | 5.92% |
| CC(C)C(=O)NC(NC(=S)NC1CCS(=O)(=O)C1)C(Cl)(Cl)Cl (centres undefined) | -1.77% |
| COc1cccc(CNC(=O)C2CCCN(c3ncnc4c3nc3n4CCCCC3)C2)c1 (centres undefined) | 0.819% |
| CCN(C(=O)c1cc([N+](=O)[O-])ccc1NCc1cccnc1)c1ccccc1 | 11.9% |
| COc1ccc(C(=O)/C=C/c2ccc(-c3ccccc3)cc2)cc1CSCC(=O)O | 67.7% (active) |
| O=C(NCCC1=CCCCC1)c1ccc(Cl)c([N+](=O)[O-])c1 | -91% |
| COc1ccc(-c2nc3ccc(Br)cn3c2Cc2ccc(C)cc2)cc1OC | -137% |
| O=C(NC(=S)N1CCN(Cc2ccccc2)CC1)c1ccccc1 | 3.06% |
| Cc1cc(C(=O)COC(=O)CNC(=O)c2ccc(F)cc2)c(C)n1Cc1ccco1 | -47.3% |
| Cc1cccc(NC(=O)c2nc(S(=O)(=O)Cc3ccccc3)ncc2Cl)c1 | 86.7% (active) |
| CN(C)S(=O)(=O)c1cc(NC(=O)CN2C(=O)NC3(CCCc4ccccc43)C2=O)ccc1Cl (centres undefined) | 12.2% |
| CC(Sc1nncn1C)C(=O)NCCC1=CCCCC1 (centres undefined) | 1.01% |
| COc1ccc(NC(=O)COC(=O)CNC(=O)C2CCCCC2)cc1 | 12.4% |
| Cc1cc(C)cc(N(CC(=O)NCCSCc2ccco2)S(C)(=O)=O)c1 | 15.8% |

| SMILES | inhibition |
| --- | --- |
| Cc1cc(C)c(S(=O)(=O)N2CCOCC2)cc1C | 16.4% |
| Cc1ccc(S(=O)(=O)NCC(=O)N(CC(=O)NCC2CCCO2)c2cccc(F)c2)cc1 (centres undefined) | 8.25% |
| CN(C)S(=O)(=O)c1ccc(Oc2ccc(S(=O)(=O)N(C)C)cc2)cc1 | 0.813% |
| COCC(C)n1c(SCC(=O)NC2CCCCC2C)nc2ccccc2c1=O (centres undefined) | 15% |
| O=C(COC(=O)CC1CC2CCC1C2)NC(=O)NC1CCCC1 (centres undefined) | 11.3% |
| CN(c1ccc(OCC(=O)NC2=NCCS2)cc1)S(=O)(=O)c1ccc(F)cc1 | 1.28% |
| CN(C(=O)CN1C(=O)/C(=C/c2ccc(Cl)cc2)SC1=S)C1CCS(=O)(=O)C1 (centres undefined) | -14% |
| Cc1ccc2nc(-c3ccccc3)c(CC3CCCCC3)n2c1 | -173% |
| Cc1ccc(C(=O)Nc2c(-c3ccccc3)[nH][nH]c2=O)cc1 | -3.55% |
| COc1cc(C2C(C(=O)c3sc(C)nc3C)=C(O)C(=O)N2CCN(C)C)cc(OC)c1OC (centres undefined) | 17.5% |
| CCN(CC)CC(=O)Nc1sc2c(c1C(=O)c1ccccc1C)CCC2 | 31.1% |
| COc1ccccc1-n1nnnc1S(=O)(=O)Cc1ccc(Cl)cc1 | 86% (active) |
| O=C(/C=C/c1ccc([N+](=O)[O-])o1)NNC(=O)c1ccc(F)cc1 | 30.1% |
| CCc1ccc(CNC(=O)C2CCN(c3nnc(C)c4c(C)n(-c5ccc(C)cc5)nc34)CC2)cc1 | 54.1% (active) |
| NC1=CC(=O)C(=O)c2cccnc21 | 54.7% (active) |
| CCOc1ccc(NCCC(=O)c2ccc3c(c2)OCO3)cc1 | -129% |
| CCOC(=O)C1(Cc2ccccc2C)CCCN(C(=O)c2ccc(COC)o2)C1 (centres undefined) | -190% |
| O=C(/C(=C/c1cccc(Cl)c1)c1nc2ccccc2[nH]1)c1ccccc1 | 92.8% (active) |
| O=C1C=C(c2ccc(Cl)cc2)C(=O)N1Nc1ccccc1 | 64.8% (active) |
| Cc1ccc(Cc2cncc(O)c2)cc1S(=O)(=O)O | 9.79% |
| CCOC(=O)N1CCC(=NNC(N)=O)CC1 | 9.05% |
| O=C(Nc1ccc2c(c1)OCO2)C1CC1(Cl)Cl (centres undefined) | -154% |
| C=CCn1c(SCCOc2ccc(OC)cc2)nnc1C(NC(=O)c1ccc(OC)cc1)C(C)C (centres undefined) | 26.4% |
| COc1ccc(NC(=O)CN2C(=O)COc3ccc(S(=O)(=O)N4CCOCC4)cc32)cc1 | -0.73% |
| CN1OC[C@@H]2CN(S(=O)(=O)c3cccc(C(F)(F)F)c3)[C@H](c3ccc(-c4cc5ccccc5o4)cc3)C[C@@H]21 | 50.8% (active) |
| Nc1cccc(OCCCCCOc2cccc(N)c2)c1 | -55.8% |
| Cc1cc(C)c(SCCc2ccncc2)c(C)c1 | 10% |
